Measurements published in article PMC5540273 (PLoS ONE, 2017).

Key:
Settings in all cases: concentration: 1 μM, replicates: in singlicate; n = 1
CAMKK2 = test system: CAMKK2
CASK = test system: CASK
CDC2L1 = test system: T1, CDC2L1
T1 construct: gene CDK11B

CDC2L2 = test system: CDC2L2
CDC2L5 = test system: T2, CDC2L5
T2 construct: gene CDK13

CDK11 = test system: T3, CDK11
T3 construct: gene CDK19

CDK2 = test system: CDK2
CDK3 = test system: CDK3
CDK4-cyclinD1 = test system: CDK4-cyclinD1
CDK4-cyclinD3 = test system: CDK4-cyclinD3
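Also: KINOMEscan kinase panel screen.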

| SMILES | %Inh (CAMKK2) [%] | %Inh (CASK) [%] | %Inh (CDC2L1) [%] | %Inh (CDC2L2) [%] | %Inh (CDC2L5) [%] | %Inh (CDK11) [%] | %Inh (CDK2) [%] | %Inh (CDK3) [%] | %Inh (CDK4-cyclinD1) [%] | %Inh (CDK4-cyclinD3) [%] |
| --- | --- | --- | --- | --- | --- | --- | --- | --- | --- | --- |
| CCn1c(-c2ccccn2)nc2cnccc21 [SB-736398] | 0 | 2 | 27 | 0 | 100 | 0 | 0 | 0 | 0 | 3 |
| Fc1cccc(COc2nnc(-c3ccc4c(c3)CCO4)o2)c1 | 0 | 10 | 1 | 0 | 18 | 16 | 0 | 4 | 9 | 0 |
| COc1cc2ncn(-c3cc(OCC4CCCO4)c(C(N)=O)s3)c2cc1OC (centres unmarked) [GSK204607] | 8 | 0 | 0 | 8 | 0 | 0 | 0 | 0 | 0 | 0 |
| CCCc1ccc(S(=O)(=O)NC2CCN(c3ccnc(Nc4ccc(F)cc4)n3)C2)cc1 (centres unmarked) [GSK1379715] | 0 | 4 | 0 | 0 | 98.6 | 5 | 0 | 22 | 0 | 0 |
| Cc1c(O)cccc1Nc1ccnc2ccc(C(F)(F)F)cc12.Cl [GW466413] | 3 | 0 | 0 | 0 | 0 | 17 | 0 | 0 | 0 | 0 |
| Cc1cc(NCC(c2ccccc2)c2ccccc2)nc(NCc2ccc(C(F)(F)F)cc2)n1 [GW497681] | 23 | 0 | 0 | 5 | 0 | 0 | 0 | 0 | 0 | 0 |
| Fc1cc(Cl)ccc1Nc1ccnc2cc(-c3ccc(CN4CCCCC4)o3)ccc12 [GW560116] | 22 | 2 | 0 | 20 | 0 | 0 | 0 | 5 | 4 | 0 |
| Clc1cc(Cl)cc(Nc2ccnc(Nc3cc(Cl)cc(Cl)c3)n2)c1 [GSK175726] | 0 | 13 | 5 | 18 | 0 | 19 | 0 | 0 | 0 | 0 |
